Assay results published in the supplement of paper PMC9694430.

Assays:
Experiment in all cases: thermal shift delta Tm vs DMSO control; higher = stronger stabilization (binding)
Conditions in all cases: 12.5 µM; protein concentration 2 µM
LOC_OS01G01410-cb001 = test system: LOC_OS01G01410-cb001
Outline: (§1)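 Thermal shift values come from differential scanning fluorimetry on purified rice kinase domains made in E. coli, with melting temperatures obtained from Boltzmann fits. Samples of 19.5 μl held 2 μM kinase, 100 mM potassium phosphate pH 7.5, 150 mM NaCl, 10% glycerol, 5 × SYPRO Orange and compound in DMSO, and were heated from 25°C to 95°C at 0.05°C/s. Each shift is a triplicate mean relative to the DMSO-only protein sample.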

LOC_OS01G02750-cb003 = test system: LOC_OS01G02750-cb003
Outline: as §1

LOC_OS01G10900-cb004 = test system: LOC_OS01G10900-cb004
Outline: as §1

LOC_OS01G13800-cb001 = test system: LOC_OS01G13800-cb001
Outline: as §1

LOC_OS01G14860-cb001 = test system: LOC_OS01G14860-cb001
Outline: as §1

LOC_OS01G21960-cb002 = test system: LOC_OS01G21960-cb002
Outline: as §1

LOC_OS01G39600-cb002 = test system: LOC_OS01G39600-cb002
Outline: as §1

LOC_OS01G48390-cb002 = test system: LOC_OS01G48390-cb002
Outline: as §1

LOC_OS01G51400-cb002 = test system: LOC_OS01G51400-cb002
Outline: as §1

LOC_OS01G52050-cb004 = test system: T1, LOC_OS01G52050-cb004
T1 sequence (whole entry): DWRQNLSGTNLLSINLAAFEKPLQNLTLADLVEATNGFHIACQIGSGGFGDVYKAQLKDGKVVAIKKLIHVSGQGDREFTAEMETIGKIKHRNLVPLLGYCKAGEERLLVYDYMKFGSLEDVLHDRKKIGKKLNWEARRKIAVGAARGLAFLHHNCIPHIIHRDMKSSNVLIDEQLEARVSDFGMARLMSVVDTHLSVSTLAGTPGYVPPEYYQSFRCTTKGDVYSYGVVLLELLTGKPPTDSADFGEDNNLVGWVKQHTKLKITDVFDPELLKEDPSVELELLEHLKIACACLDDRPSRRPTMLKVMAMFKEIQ
Outline: as §1

LOC_OS01G57100-cb003 = test system: LOC_OS01G57100-cb003
Outline: as §1

LOC_OS01G60330-cb001 = test system: LOC_OS01G60330-cb001
Outline: as §1

LOC_OS01G60700-cb002 = test system: LOC_OS01G60700-cb002
Outline: as §1

LOC_OS01G63280-cb003 = test system: LOC_OS01G63280-cb003
Outline: as §1

LOC_OS01G67340-cb003 = test system: LOC_OS01G67340-cb003
Outline: as §1

LOC_OS01G70970-cb002 = test system: LOC_OS01G70970-cb002
Outline: as §1

LOC_OS02G07810-cb001 = test system: LOC_OS02G07810-cb001
Outline: as §1

LOC_OS02G08530-cb003 = test system: LOC_OS02G08530-cb003
Outline: as §1

LOC_OS02G14120-cb001 = test system: LOC_OS02G14120-cb001
Outline: as §1

LOC_OS02G17970-cb001 = test system: LOC_OS02G17970-cb001
Outline: as §1
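Note: purified Escherichia coli-expressed rice kinase domain construct.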

| Structure (SMILES) | thermal shift delta Tm (LOC_OS01G01410-cb001) [°C] | thermal shift delta Tm (LOC_OS01G02750-cb003) [°C] | thermal shift delta Tm (LOC_OS01G10900-cb004) [°C] | thermal shift delta Tm (LOC_OS01G13800-cb001) [°C] | thermal shift delta Tm (LOC_OS01G14860-cb001) [°C] | thermal shift delta Tm (LOC_OS01G21960-cb002) [°C] | thermal shift delta Tm (LOC_OS01G39600-cb002) [°C] | thermal shift delta Tm (LOC_OS01G48390-cb002) [°C] | thermal shift delta Tm (LOC_OS01G51400-cb002) [°C] | thermal shift delta Tm (LOC_OS01G52050-cb004) [°C] | thermal shift delta Tm (LOC_OS01G57100-cb003) [°C] | thermal shift delta Tm (LOC_OS01G60330-cb001) [°C] | thermal shift delta Tm (LOC_OS01G60700-cb002) [°C] | thermal shift delta Tm (LOC_OS01G63280-cb003) [°C] | thermal shift delta Tm (LOC_OS01G67340-cb003) [°C] | thermal shift delta Tm (LOC_OS01G70970-cb002) [°C] | thermal shift delta Tm (LOC_OS02G07810-cb001) [°C] | thermal shift delta Tm (LOC_OS02G08530-cb003) [°C] | thermal shift delta Tm (LOC_OS02G14120-cb001) [°C] | thermal shift delta Tm (LOC_OS02G17970-cb001) [°C] |
| --- | --- | --- | --- | --- | --- | --- | --- | --- | --- | --- | --- | --- | --- | --- | --- | --- | --- | --- | --- | --- |
| C=CC(=O)Nc1cc(Nc2nccc(-c3c[nH]c4ccccc34)n2)c(OC)cc1N(C)CCN(C)C | 0.92 | 0.98 | 0.33 | 0.08 | 0.37 | 0.6 | 0.12 | 0.83 | 0.34 | 0.96 | 1.63 | 0.87 | 1.61 | 0.65 | 0.79 | 0.59 | 0.87 | 5.01 | 4.93 | 1.65 |
| COc1cc2ncnc(Nc3ccc(F)c(Cl)c3)c2cc1OCCCN1CCOCC1 [Gefitinib (ZD1839)] | 1.27 | 0.13 | 3.7 | 0.4 | 0.18 | -0.07 | 1.46 | 2.87 | 0.02 | 0.77 | 0.37 | 0.16 | 1.04 | 0.4 | -0.59 | 0.28 | 0.77 | 0.6 | 4.78 | 0.15 |
| CC(C)c1c2cc(-c3ccnc(NC4CCC(NC5CCOCC5)CC4)n3)ccc2nn1C (stereo not given) | 1.15 | 4.38 | 1.83 | -0.3 | 7.15 | 2.64 | 1.1 | 2.74 | 0.39 | 2.13 | 0.61 | 0.07 | 0.86 | 0.36 | 0.46 | 0.29 | 0.41 | 1.38 | 4.79 | 0.57 |
| N#CC[C@H](C1CCCC1)n1cc(-c2ncnc3[nH]ccc23)cn1 | 0.74 | 1.15 | 0.65 | -0.01 | 1.62 | 1.47 | 0.6 | 0.4 | -0.02 | 0.98 | 0.48 | 1.16 | 0.62 | 0.56 | 0.07 | 0.28 | 1.11 | 1.14 | 3.58 | 0.47 |
| CCOc1cc2ncc(C#N)c(Nc3ccc(F)c(Cl)c3)c2cc1NC(=O)/C=C/CN(C)C [Pelitinib (EKB-569)] | 0.85 | 0.32 | 1.14 | 0.55 | 4.99 | 1.49 | 4.78 | 0.69 | 0.03 | 3.13 | 2.45 | 0.74 | 0.94 | -0.05 | 0.12 | 0.22 | 0.84 | 0.59 | 0.98 | 0.01 |
| Cc1ccc(NC(=O)c2ccc(CN3CCN(C)CC3)cc2)cc1Nc1nc(-c2cccnc2)cs1 [Masitinib (AB1010)] | 1.11 | 0.48 | 0.92 | 0.24 | 0.16 | 0.26 | -0.05 | 0.15 | -0.06 | -0.18 | 0.04 | 1.59 | 0.59 | 0.19 | -0.46 | 0.24 | 0.34 | 0.9 | 0.12 | 0.55 |
| FC(F)c1nc2ccccc2n1-c1nc(N2CCOCC2)nc(N2CCOCC2)n1 | 0.85 | 0.92 | 0.18 | 0.89 | -0.06 | 0.23 | 0.94 | 0.8 | 0.35 | 0.72 | 0.81 | 1.34 | 1.13 | 0.27 | -0.18 | 0.47 | 0.59 | 0.83 | 0.41 | 0.88 |
| Cc1c(Cn2c(C)nc3c(C(=O)O)cc(N4CCOCC4)cc32)cccc1C(F)(F)F | 0.42 | 2.18 | 0.15 | -0.48 | -0.01 | 0.56 | 0.55 | 5.45 | 0.63 | -0.39 | 1.01 | 0.83 | 0.4 | -0.3 | 0.23 | 0.27 | 0.73 | 0.55 | -0.38 | 0.26 |
| Cc1ccc(-n2nc(C(C)(C)C)cc2NC(=O)NCc2cc(F)ccc2Oc2ccc3c(cnn3CCO)c2)cc1 [Pexmetinib (ARRY-614)] | 0.56 | 1.41 | 0.65 | -0.01 | 0.85 | 1.27 | 0.75 | 1.8 | 0.36 | 1.87 | 1.23 | 2 | 0.83 | 6.58 | 0.87 | 0.6 | 0.69 | 0.78 | 4.57 | 1.52 |
| O=C(NOCC(O)CO)c1cc(Br)c(F)c(F)c1Nc1ccc(I)cc1F (stereo not given) | 0.9 | 3.49 | 1.07 | 1.05 | 1.29 | 1.44 | 0.76 | 1.12 | 0.46 | 2.46 | 2.4 | 2.2 | 1.6 | 1.18 | 0.03 | 0.55 | 2.41 | 1.08 | 1.22 | 2.02 |
| Cc1ncc(CO)c(CO)c1O [Pyridoxine] | -0.03 | 0.64 | 0.29 | -0.11 | 0.24 | 0.13 | -0.13 | 0.22 | 0.06 | 4.05 | -0.85 | -0.2 | -0.29 | -0.26 | 0.08 | 0.33 | -0.63 | 0.26 | 0.41 | 0.66 |
| CC(C)c1cnn2c(NCc3ccccc3)cc(NCCCCCCN)nc12 | 0.34 | 0.13 | 0.11 | -0.23 | 0.11 | 0.56 | -0.29 | 0.09 | -0.21 | 0.18 | 0.82 | 0.42 | 0.03 | 0.24 | -0.22 | 0.19 | 0.44 | 0.66 | -0.59 | 0.24 |
| C[C@H](Nc1ncnc2nc[nH]c12)c1cc2cccc(Cl)c2c(=O)n1-c1ccccc1 [Duvelisib (IPI-145, INK1197)] | -0.46 | 0.34 | 0.09 | -0.35 | 0.37 | 0.25 | -0.51 | 1.02 | 0.38 | 0.47 | -0.45 | 0.3 | 1.43 | 0.2 | 0.06 | 0.33 | 0.73 | 0.77 | 0.47 | 0.68 |
